# Article PMC7862700, “An all-to-all approach to the identification of sequence-specific readers for epigenetic DNA modifications on cytosine”
# Columns and labels:
# Test in all cases: DAPPL (digital affinity profiling via proximity ligation, sequencing); 10 mM Tris-HCl pH 7.5, 50 mM NaCl, 1 mM DTT, 4% glycerol, room temperature, 30 min; GST-TFs on glutathione beads, 16-mer random dsDNA library, 0.1% formaldehyde crosslink after washing; high values mean tight binding
# FEV = molecular target: T1, FEV (Homo sapiens, UniProt Q99581 1-238); settings: protein: recombinant; tags: N-terminal GST; dsDNA, one strand shown
# T1 sequence: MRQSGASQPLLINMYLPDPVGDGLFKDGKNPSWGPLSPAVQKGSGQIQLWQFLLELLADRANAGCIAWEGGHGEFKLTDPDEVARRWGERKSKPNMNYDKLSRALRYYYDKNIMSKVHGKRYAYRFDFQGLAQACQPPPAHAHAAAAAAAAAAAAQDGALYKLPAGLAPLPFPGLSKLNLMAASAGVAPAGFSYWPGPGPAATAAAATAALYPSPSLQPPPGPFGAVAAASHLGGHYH
# How it was run: (§1)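 Binding signal is each hexamer's read frequency for a factor divided by its frequency in the tag-only sample. The factors were GST-fused human transcription factors from yeast, captured on glutathione beads, DNA-barcoded and pooled with that sample. Pools were incubated with 200 nmole of a random double-stranded 16-mer DNA library in Tris/NaCl/DTT/glycerol buffer at room temperature for 30 min, then washed, crosslinked with 0.1% formaldehyde, proximity-ligated with BsaI/T4 ligase (1 h, 37 °C), PCR-amplified and sequenced on an Illumina NextSeq500.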
# ETV5 = ETV5 (Homo sapiens, UniProt P41161 1-510); settings: protein: recombinant; tags: N-terminal GST; dsDNA, one strand shown
# ETV5, sequence (P41161 whole entry): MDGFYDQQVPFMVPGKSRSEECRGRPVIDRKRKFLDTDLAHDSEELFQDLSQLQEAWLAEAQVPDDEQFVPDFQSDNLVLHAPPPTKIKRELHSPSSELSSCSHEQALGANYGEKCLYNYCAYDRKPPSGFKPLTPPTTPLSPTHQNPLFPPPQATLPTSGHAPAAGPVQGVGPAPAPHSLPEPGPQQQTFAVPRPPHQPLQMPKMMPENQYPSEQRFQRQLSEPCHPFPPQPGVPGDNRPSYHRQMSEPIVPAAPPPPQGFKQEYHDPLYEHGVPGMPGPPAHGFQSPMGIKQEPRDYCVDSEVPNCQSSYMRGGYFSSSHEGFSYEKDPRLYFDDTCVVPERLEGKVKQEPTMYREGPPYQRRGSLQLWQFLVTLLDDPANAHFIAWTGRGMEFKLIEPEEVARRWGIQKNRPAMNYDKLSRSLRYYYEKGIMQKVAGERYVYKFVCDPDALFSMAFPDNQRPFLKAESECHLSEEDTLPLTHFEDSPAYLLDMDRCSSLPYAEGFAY
# How it was run: as §1
# HSF1 = HSF1 (Homo sapiens, UniProt Q00613 1-529); settings: protein: recombinant; tags: N-terminal GST; chain copies: 3; dsDNA, one strand shown
# HSF1, sequence (Q00613 whole entry): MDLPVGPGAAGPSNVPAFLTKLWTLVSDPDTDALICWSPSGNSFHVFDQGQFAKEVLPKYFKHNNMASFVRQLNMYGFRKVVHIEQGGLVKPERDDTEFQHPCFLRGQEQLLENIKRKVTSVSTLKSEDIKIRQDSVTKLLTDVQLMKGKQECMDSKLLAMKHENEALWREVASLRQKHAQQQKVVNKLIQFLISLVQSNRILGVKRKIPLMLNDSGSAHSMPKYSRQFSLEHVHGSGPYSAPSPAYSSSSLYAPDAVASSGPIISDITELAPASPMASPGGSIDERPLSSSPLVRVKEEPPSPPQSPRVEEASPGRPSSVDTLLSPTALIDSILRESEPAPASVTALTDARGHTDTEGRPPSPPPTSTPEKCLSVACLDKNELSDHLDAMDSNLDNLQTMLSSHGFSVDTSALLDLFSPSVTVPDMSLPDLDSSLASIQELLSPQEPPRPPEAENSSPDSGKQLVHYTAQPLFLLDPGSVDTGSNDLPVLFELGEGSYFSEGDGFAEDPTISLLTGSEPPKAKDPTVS
# How it was run: as §1
# SPIC = molecular target: T2, SPIC (Homo sapiens, UniProt Q8N5J4 1-248); settings: protein: recombinant; tags: N-terminal GST; dsDNA, one strand shown
# T2 sequence: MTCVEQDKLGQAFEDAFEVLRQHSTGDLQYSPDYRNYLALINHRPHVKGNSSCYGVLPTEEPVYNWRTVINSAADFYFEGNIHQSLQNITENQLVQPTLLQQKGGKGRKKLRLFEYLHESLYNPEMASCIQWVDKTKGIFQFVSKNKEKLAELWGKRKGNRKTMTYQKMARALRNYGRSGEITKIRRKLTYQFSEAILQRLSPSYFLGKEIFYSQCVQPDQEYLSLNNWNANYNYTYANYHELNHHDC
# How it was run: as §1
# ELF4 = ELF4 (Homo sapiens, UniProt Q99607 1-663); settings: protein: recombinant; tags: N-terminal GST; dsDNA, one strand shown
# ELF4, sequence (Q99607 whole entry): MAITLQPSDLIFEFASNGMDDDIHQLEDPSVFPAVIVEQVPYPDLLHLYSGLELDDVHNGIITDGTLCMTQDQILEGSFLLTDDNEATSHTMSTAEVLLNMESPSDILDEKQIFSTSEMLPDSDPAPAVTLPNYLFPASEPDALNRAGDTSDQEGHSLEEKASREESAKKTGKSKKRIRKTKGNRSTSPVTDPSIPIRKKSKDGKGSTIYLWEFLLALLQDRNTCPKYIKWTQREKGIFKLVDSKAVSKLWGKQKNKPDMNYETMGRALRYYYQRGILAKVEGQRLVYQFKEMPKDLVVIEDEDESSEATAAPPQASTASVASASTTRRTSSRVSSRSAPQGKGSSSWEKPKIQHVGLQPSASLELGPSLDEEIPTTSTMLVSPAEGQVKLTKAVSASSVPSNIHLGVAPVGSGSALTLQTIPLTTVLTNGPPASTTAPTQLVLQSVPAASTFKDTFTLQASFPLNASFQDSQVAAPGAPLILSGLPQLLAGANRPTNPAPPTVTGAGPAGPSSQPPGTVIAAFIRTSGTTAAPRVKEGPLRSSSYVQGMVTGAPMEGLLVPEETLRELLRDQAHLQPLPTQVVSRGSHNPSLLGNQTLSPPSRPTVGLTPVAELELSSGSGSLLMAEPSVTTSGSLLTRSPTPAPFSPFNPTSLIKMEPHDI
# How it was run: as §1
# ELK4 = molecular target: T3, ELK4 (Homo sapiens, UniProt P28324-2 1-405); settings: protein: recombinant; tags: N-terminal GST; dsDNA, one strand shown
# T3 sequence: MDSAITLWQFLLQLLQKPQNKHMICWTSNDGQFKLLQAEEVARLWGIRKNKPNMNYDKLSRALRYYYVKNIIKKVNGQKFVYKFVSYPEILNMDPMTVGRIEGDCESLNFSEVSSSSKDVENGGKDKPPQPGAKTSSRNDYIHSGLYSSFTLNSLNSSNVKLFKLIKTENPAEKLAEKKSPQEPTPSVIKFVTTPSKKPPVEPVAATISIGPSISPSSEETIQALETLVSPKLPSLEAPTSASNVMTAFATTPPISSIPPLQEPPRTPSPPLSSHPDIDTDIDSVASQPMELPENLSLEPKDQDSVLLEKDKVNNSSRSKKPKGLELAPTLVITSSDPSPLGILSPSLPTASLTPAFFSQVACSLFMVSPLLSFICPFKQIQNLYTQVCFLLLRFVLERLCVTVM
# How it was run: as §1
# ETV2 = molecular target: T4, ETV2 (Homo sapiens, UniProt O00321 1-342); settings: protein: recombinant; tags: N-terminal GST; dsDNA, one strand shown
# T4 sequence: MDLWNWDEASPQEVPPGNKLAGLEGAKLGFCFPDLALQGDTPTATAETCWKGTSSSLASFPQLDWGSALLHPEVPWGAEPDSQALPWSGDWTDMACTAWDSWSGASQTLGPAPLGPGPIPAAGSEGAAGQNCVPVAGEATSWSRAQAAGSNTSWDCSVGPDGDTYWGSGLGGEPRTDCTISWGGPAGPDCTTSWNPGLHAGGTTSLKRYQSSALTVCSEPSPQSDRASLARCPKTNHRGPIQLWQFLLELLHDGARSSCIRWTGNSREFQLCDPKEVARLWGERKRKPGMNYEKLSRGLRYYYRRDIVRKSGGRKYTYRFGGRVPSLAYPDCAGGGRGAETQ
# How it was run: as §1
# ELF3 = molecular target: T5, ELF3 (Homo sapiens, UniProt P78545 1-371); settings: protein: recombinant; tags: N-terminal GST; dsDNA, one strand shown
# T5 sequence: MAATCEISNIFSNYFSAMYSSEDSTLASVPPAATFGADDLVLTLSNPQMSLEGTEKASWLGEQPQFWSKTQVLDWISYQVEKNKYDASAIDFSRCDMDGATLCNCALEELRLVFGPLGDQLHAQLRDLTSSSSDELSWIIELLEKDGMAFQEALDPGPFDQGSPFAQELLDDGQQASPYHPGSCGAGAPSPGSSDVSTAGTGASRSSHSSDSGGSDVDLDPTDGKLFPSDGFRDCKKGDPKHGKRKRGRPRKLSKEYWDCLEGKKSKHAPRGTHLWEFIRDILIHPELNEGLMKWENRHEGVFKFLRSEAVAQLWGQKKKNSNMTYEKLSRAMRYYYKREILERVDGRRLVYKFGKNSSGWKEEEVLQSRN
# How it was run: as §1
# CRX = CRX (Homo sapiens, UniProt O43186 1-299); settings: protein: recombinant; tags: N-terminal GST; dsDNA, one strand shown
# CRX, sequence (O43186 whole entry): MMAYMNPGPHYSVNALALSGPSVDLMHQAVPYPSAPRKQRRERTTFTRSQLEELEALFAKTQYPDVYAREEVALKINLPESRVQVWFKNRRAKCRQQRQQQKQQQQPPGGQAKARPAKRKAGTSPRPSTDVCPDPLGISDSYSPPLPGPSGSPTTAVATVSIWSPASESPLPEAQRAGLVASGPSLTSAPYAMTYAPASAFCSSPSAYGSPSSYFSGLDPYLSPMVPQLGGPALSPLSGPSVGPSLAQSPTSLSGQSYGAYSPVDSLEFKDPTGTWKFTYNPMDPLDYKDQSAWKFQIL
# How it was run: as §1
# ETV1 = ETV1 (Homo sapiens, UniProt P50549 1-477); settings: protein: recombinant; tags: N-terminal GST; dsDNA, one strand shown
# ETV1, sequence (P50549 whole entry): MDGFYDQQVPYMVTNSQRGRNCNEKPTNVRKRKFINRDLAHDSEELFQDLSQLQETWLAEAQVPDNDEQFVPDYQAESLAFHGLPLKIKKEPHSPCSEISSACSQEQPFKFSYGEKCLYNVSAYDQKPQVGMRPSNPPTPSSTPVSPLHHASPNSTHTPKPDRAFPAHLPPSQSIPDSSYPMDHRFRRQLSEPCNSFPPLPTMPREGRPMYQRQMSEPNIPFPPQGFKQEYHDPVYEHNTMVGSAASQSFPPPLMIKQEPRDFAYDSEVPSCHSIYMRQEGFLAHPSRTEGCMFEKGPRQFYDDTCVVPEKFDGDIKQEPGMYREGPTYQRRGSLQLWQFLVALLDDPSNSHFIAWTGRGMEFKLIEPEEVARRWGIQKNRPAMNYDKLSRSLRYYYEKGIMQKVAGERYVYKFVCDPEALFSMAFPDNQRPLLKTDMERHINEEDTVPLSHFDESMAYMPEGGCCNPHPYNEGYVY
# How it was run: as §1
# ERF = molecular target: T6, ERF (Homo sapiens, UniProt P50548 1-548); settings: protein: recombinant; tags: N-terminal GST; dsDNA, one strand shown
# T6 sequence: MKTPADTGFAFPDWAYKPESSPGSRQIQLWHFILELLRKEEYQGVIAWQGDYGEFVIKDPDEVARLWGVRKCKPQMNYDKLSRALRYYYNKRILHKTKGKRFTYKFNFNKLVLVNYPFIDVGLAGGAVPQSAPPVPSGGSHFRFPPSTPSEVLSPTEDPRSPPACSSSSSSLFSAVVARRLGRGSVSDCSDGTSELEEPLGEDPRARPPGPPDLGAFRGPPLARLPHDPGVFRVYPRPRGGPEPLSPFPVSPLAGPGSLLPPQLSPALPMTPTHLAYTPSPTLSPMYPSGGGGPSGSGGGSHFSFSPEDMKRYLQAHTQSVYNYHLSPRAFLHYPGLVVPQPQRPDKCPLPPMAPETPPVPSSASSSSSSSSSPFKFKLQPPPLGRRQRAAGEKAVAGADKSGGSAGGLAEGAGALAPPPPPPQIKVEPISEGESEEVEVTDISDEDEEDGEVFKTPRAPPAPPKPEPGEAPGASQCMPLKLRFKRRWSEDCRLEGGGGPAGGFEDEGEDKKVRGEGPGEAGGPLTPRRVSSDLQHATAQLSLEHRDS
# How it was run: as §1
# ETV3L = molecular target: T7, ETV3L (Homo sapiens, UniProt Q6ZN32 1-361); settings: protein: recombinant; tags: N-terminal GST; dsDNA, one strand shown
# T7 sequence: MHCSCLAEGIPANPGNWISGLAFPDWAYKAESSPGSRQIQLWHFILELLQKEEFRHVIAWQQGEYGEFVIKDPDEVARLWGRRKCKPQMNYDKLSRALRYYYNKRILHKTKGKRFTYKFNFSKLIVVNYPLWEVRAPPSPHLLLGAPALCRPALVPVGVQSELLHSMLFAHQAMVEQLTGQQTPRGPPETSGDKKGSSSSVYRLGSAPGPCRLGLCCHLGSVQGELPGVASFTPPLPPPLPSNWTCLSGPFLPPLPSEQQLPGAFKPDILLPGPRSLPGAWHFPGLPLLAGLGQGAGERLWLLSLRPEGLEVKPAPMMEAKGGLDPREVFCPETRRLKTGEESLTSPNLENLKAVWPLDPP
# How it was run: as §1
# ETS2 = molecular target: T8, ETS2 (Homo sapiens, UniProt P15036 1-469); settings: protein: recombinant; tags: N-terminal GST; dsDNA, one strand shown
# T8 sequence: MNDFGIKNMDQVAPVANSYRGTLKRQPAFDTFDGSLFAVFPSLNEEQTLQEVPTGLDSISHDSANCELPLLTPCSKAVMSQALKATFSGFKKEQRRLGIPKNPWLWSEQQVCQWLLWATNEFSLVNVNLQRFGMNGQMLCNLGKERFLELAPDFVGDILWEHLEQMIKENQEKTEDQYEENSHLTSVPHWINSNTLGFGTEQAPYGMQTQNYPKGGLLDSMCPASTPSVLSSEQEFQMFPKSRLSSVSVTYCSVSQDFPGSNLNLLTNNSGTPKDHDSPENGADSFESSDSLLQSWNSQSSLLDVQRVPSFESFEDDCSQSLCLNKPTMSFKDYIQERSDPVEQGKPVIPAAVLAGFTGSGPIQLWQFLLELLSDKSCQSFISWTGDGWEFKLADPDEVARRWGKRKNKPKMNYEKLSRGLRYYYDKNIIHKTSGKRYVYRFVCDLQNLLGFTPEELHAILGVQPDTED
# How it was run: as §1
# SPDEF = molecular target: T9, SPDEF (Homo sapiens, UniProt O95238 1-335); settings: protein: recombinant; tags: N-terminal GST; dsDNA, one strand shown
# T9 sequence: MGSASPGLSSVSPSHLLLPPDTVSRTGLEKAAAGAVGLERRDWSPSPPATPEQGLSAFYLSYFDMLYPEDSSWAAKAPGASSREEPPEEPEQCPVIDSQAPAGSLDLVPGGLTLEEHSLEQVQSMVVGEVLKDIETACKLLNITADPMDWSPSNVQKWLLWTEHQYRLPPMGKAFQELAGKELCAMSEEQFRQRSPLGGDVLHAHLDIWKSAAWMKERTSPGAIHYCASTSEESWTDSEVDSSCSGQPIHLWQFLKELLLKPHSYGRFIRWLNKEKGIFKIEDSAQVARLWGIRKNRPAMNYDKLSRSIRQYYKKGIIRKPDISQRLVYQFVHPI
# How it was run: as §1
# ETV7 = molecular target: T10, ETV7 (Homo sapiens, UniProt Q9Y603 1-341); settings: protein: recombinant; tags: N-terminal GST; dsDNA, one strand shown
# T10 sequence: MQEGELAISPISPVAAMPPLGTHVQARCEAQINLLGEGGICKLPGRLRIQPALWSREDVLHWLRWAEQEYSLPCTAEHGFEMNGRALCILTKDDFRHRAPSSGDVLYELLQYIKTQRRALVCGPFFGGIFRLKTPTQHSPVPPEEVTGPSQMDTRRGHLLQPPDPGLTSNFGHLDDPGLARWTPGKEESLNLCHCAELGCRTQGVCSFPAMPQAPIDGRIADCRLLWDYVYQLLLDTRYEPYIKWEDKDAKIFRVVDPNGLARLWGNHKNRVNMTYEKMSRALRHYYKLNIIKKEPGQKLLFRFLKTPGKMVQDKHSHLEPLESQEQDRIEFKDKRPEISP
# How it was run: as §1
# ELF5 = molecular target: T11, ELF5 (Homo sapiens, UniProt Q9UKW6-2 1-255); settings: protein: recombinant; tags: N-terminal GST; dsDNA, one strand shown
# T11 sequence: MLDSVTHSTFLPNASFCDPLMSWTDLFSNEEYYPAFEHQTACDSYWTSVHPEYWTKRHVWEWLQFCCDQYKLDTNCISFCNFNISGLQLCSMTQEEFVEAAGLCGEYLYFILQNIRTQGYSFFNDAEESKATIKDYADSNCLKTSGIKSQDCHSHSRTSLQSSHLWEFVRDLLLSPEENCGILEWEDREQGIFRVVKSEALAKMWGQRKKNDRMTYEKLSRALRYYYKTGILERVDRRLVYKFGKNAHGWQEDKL
# How it was run: as §1
# ETV3 = molecular target: T12, ETV3 (Homo sapiens, UniProt P41162-2 1-143); settings: protein: recombinant; tags: N-terminal GST; dsDNA, one strand shown
# T12 sequence: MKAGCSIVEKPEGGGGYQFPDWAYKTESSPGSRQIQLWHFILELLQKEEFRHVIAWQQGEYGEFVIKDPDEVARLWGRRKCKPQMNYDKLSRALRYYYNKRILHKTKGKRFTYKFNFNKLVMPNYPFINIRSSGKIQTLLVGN
# How it was run: as §1
# ETV6 = ETV6 (Homo sapiens, UniProt P41212 1-452); settings: protein: recombinant; tags: N-terminal GST; dsDNA, one strand shown
# ETV6, sequence (P41212 whole entry): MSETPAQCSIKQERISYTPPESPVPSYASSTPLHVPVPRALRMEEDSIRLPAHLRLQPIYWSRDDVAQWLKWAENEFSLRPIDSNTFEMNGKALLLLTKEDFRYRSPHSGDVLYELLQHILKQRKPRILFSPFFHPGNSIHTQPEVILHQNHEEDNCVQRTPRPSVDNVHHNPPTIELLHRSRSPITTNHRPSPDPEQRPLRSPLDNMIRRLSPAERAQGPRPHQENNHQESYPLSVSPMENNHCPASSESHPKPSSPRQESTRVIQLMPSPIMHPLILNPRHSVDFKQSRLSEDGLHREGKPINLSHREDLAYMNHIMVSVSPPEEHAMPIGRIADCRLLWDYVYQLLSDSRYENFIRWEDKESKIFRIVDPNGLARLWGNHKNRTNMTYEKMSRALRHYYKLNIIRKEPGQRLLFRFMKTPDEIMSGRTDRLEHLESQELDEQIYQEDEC
# How it was run: as §1
sequence,measurement,setting,value
TGATCC,binding signal,FEV,"1.29 fold enrichment (6-mer frequency, TF over GST control)"
same,binding signal,ETV5,"1.3 fold enrichment (6-mer frequency, TF over GST control)"
same,binding signal,HSF1,"1.65 fold enrichment (6-mer frequency, TF over GST control)"
same,binding signal,SPIC,"1.32 fold enrichment (6-mer frequency, TF over GST control)"
same,binding signal,ELF4,"1.28 fold enrichment (6-mer frequency, TF over GST control)"
same,binding signal,ELK4,"1.26 fold enrichment (6-mer frequency, TF over GST control)"
same,binding signal,ETV2,"1.09 fold enrichment (6-mer frequency, TF over GST control)"
same,binding signal,ELF3,"1.1 fold enrichment (6-mer frequency, TF over GST control)"
same,binding signal,CRX,"2.2 fold enrichment (6-mer frequency, TF over GST control)"
same,binding signal,ETV1,"1.27 fold enrichment (6-mer frequency, TF over GST control)"
same,binding signal,ERF,"1.23 fold enrichment (6-mer frequency, TF over GST control)"
same,binding signal,ETV3L,"1.28 fold enrichment (6-mer frequency, TF over GST control)"
same,binding signal,ETS2,"1.25 fold enrichment (6-mer frequency, TF over GST control)"
same,binding signal,SPDEF,"1.63 fold enrichment (6-mer frequency, TF over GST control)"
same,binding signal,ETV7,"1.12 fold enrichment (6-mer frequency, TF over GST control)"
same,binding signal,ELF5,"1.35 fold enrichment (6-mer frequency, TF over GST control)"
same,binding signal,ETV3,"1.24 fold enrichment (6-mer frequency, TF over GST control)"
same,binding signal,ETV6,"1.26 fold enrichment (6-mer frequency, TF over GST control)"
